The whole screen tested about 52,000 compounds, of which about 4,300 (8.3%) were called active. The full list was thinned out, with actives kept by preference. Unmarked numbers belong to inactive results. No stated cut-off is given here; in the data, active means survival mostly below about 52% (no sharp cut-off); inactive means mostly above about 56%.

The test system of this test is DeltatarO mutant. The test is described as follows: S. aureus survival, RN4220 and DeltatarO strains – OD600, teichoic acid synthesis inhibitors, primary screen (AID 463173). The conditions noted are these: S. aureus RN4220 wild type/DeltatarO growth, OD600, 18 h, stronger effect = lower value, screened at 18.75 µg/mL (by protocol).
With `Fc1ccc(Nc2ncnc3c2nc2n3CCCCC2)c(F)c1`, the survival was 55%. As to `COc1ccc(CCNC(=O)c2ccc(Cn3c(=O)c4ccccc4n(Cc4ccccc4Cl)c3=O)cc2)cc1OC`, the survival is 80%. Consider `Cc1oc2ncn(CC(C)C)c(=O)c2c1C(=O)NCCCN(Cc1ccccc1)C(C)C`, for which the survival is 117%. The same measure for `COc1ccc(OC)c(NC(=O)Cc2c(C)n(C(=O)c3ccc(Cl)cc3)c3ccc(OC)cc23)c1`: 74%. `CCOC(=O)c1sc2ccccc2c1S(=O)(=O)Nc1c(C)cccc1C`: the survival is 70%. `Cc1ccc(Cl)cc1N1CCN(C(=O)CCCn2c(=O)[nH]c3ccc(Br)cc3c2=O)CC1`: the survival is 29% (active). Take `CCC(Sc1nc2ncccc2[nH]1)C(=O)Nc1ccccc1F` (configuration not stated): the survival was 112%. Next, `COc1ccc(OC)c(NS(=O)(=O)c2ccc3c(c2)C(C)(C)C(=O)N3C)c1`: 48% (active); `Cc1cc(N2CCCCC2)nc2ccc(NC(=O)/C=C/c3ccc(OC(C)C)cc3)cc12`: 50%. As to `CN(CC(=O)Nc1ccc(F)cc1F)S(=O)(=O)c1cccc2nsnc12`, the survival is 92%. Regarding `CCNC(=O)c1ccc(CSc2nc3cccnc3n2Cc2ccc(OC)cc2)cc1`, the survival was 0% (active). As to `CC(=O)Nc1ccc(-n2c(CCC(=O)O)ccc2-c2ccc(Br)cc2)cc1`, the survival was 45% (active). Next, `CC(C)c1ccc(NC(=O)C(Cc2ccccc2)n2cccc2)cc1` (configuration not stated): 23% (active); `Cc1cccc(N2C(=O)C(CC(=O)Nc3cccc(F)c3)N(CCc3ccncc3)C2=O)c1` (configuration not stated): 75%; `COc1ccc(OCc2ccc(-c3nc(C#N)c(N4CCN(c5cccc(Cl)c5)CC4)o3)o2)cc1`: 75%. `CCS(=O)(=O)c1nnnn1-c1ccccc1`: the survival is 9% (active).

In the case of `CN(C)c1ccc(C(CNC(=O)c2ccccc2Cl)N2CCCC2)cc1` (configuration not stated), the survival was 81%. In the case of `CCOC(=O)c1cnc(SCC(=O)OC)nc1N`, the survival was 95%. As to `CC(C)C(=O)Nc1ccc(N2CCN(C(=O)c3ccccc3)CC2)cc1`, the survival was 101%.

For the compound `O=C(c1cnc2c(c1)COc1ccccc1-2)c1ccccc1O`, the survival is 3% (active). The same measure for `Cn1cc(S(=O)(=O)N2CCCCCC2)cc1C(=O)Nc1ccc(Cl)c(C(F)(F)F)c1`: 67%; for `CCOc1ccc(NC(=O)c2ccc3c(=O)n4c(nc3c2)CCCCC4)cc1`: 139%. `O=c1c(S(=O)(=O)c2cccc(Cl)c2)cn(Cc2ccccc2)c2cc(N3CCOCC3)c(F)cc12`: the survival was 83%. Turning to `O=S(=O)(NCCc1ccc(Cl)cc1)c1ccc(N2CCCCS2(=O)=O)cc1`, the survival was 93%. Next, `O=C1C=CC(=O)C(c2ccc(Cl)cc2)=C1`: 66%; `Cc1ccc(C(=O)c2oc3ccccc3c2NC(=O)c2cc(-c3ccccc3)on2)cc1`: 77%; `COc1ccccc1NC(=O)c1c(C)cc(C)nc1SCC(=O)c1ccc(Cl)cc1`: 93%.

Consider `Cc1ccccc1CNC(=O)CCCn1c(=O)c2cccn2c2cccnc21`, for which the survival was 114%. Take `COc1ccc2c(c1)CCc1c(C(=O)Nc3ccc(OC)cc3OC)noc1-2`: the survival was 180%. The same measure for `CCN(CC)c1cc(C)c2cc(NC(=O)c3ccccc3OC)ccc2n1`: 7% (active); for `Cc1oc(-c2ccc(C(=O)NCCCOC(C)C)cc2)nc1CS(=O)(=O)c1ccccc1`: -4% (active). For `Cc1noc(/C=C/c2ccccc2F)c1S(=O)(=O)N1CCC(C(=O)NCc2ccco2)CC1`, the survival is 107%. Take `CCN(CCCNC(=O)c1cc2cc3ccc(OC)cc3nc2s1)c1cccc(C)c1`: the survival is 83%. `N#Cc1nc(-c2ccc(COc3ccc(Cl)cc3)o2)oc1N1CCCCC1`: the survival is 49%. Consider `COc1ccc(Cn2c(=O)[nH]c3cc(C(=O)N4CCN(c5cc(C)ccc5C)CC4)ccc3c2=O)cc1`, for which the survival was 73%. As to `CC(C)Oc1ccc(CNC(=O)c2ccc3c(c2)N(C)C(=O)C2CCCCN32)cc1` (configuration not stated), the survival was 37% (active). Regarding `COc1cccc(NC(=O)Cn2c(=O)n(-c3cccc(OC)c3)c(=O)c3sc4ccccc4c32)c1`, the survival is 65%. For the compound `COc1cccc([C@H]2Nc3ccc(S(=O)(=O)Nc4cc(C)ccc4C)cc3[C@H]3C=CC[C@H]32)c1`, the survival was 52%. With `COc1cc(C2c3c(-c4cc(C)ccc4O)n[nH]c3C(=O)N2CCCO)ccc1OCCC(C)C` (configuration not stated), the survival was 58%.

In the case of `CCN(CC)CCSc1nc2ccc(OC)cc2[nH]1`, the survival was 70% (active). Regarding `CCOC(=O)C1CCCN(C(=O)Cn2ncc3c(C)n(Cc4ccc(Cl)cc4)c(C)c3c2=O)C1` (configuration not stated), the survival is 59%. `O=C(Nc1c(C(=O)N2CCN(c3ccc(F)cc3)CC2)oc2ccccc12)c1c(F)cccc1F`: the survival was 95%. `CC(=O)CSc1nnc2cc(C)c3cc(C)cc(C)c3n12`: the survival is 106%.

As to `CC(C)=CCC(C)(C)CNc1ccc(C)cc1`, the survival was 66%. Next, `COc1cccc(NC(=O)c2cc3c(-c4ccc(Cl)cc4)nn(C)c3s2)c1`: 84%; `COc1ccc(-n2ccnc2SCC(=O)Nc2cccc(OC)c2)cc1`: 98%; `COc1ccc(CNC(=O)C(CCSC)NS(=O)(=O)c2ccc3c(c2)oc(=O)n3C)cc1` (configuration not stated): 69%. `CCc1ccc2nc(SCC(=O)N3CC(=O)Nc4ccccc43)c(C#N)cc2c1`: the survival was 107%. `CCOc1ccccc1CNS(=O)(=O)c1ccc2[nH]c(=O)ccc2c1`: the survival is 81%. With `CCOC(=O)c1cnc2cc(-c3ccc(C)cc3)nn2c1C`, the survival was 74%. As to `O=C(Nc1ccccc1-c1nc2ccccc2s1)c1ccc(F)cc1`, the survival is 81%. As to `O=c1c2c3c(sc2nnn1CCCCOc1ccc(Cl)cc1)CCCC3`, the survival was 108%.

On to `CC(C)Sc1ncc(Cl)c(C(=O)Nc2ccc(S(=O)(=O)N3CCCCC3)cc2)n1`, for which the survival is 57%. The same measure for `CCOc1ccccc1CNC(=O)CCn1c(=O)c2cccn2c2ccc(F)cc21`: 46%. As for `CCCOc1ccc(C2c3c(-c4c(C)cc(C)cc4O)n[nH]c3C(=O)N2CCO)cc1` (configuration not stated), the survival was 73%. Consider `O=C(COc1cccc(-n2cnnn2)c1)NC1CCCCC1`, for which the survival is 83%.

In the case of `Cc1c(NC(=O)c2cccc3c(Cl)cccc23)cccc1-c1nc2ccccc2o1`, the survival was 63%. On to `CCOC(=O)c1cnc2c(C)cc(C)cc2c1Nc1ccc(N2CCOCC2)cc1`, for which the survival is 14% (active). Regarding `Cc1cccc(NC(=O)Cn2nnc(C(=O)Nc3ccc(F)c(Cl)c3)c2N)c1`, the survival is 101%.

`Cc1ccc(-c2noc(CN(C3CCCCC3)S(=O)(=O)c3ccc(F)cc3)n2)cc1`: the survival was 78%. Turning to `O=C1CC(c2nnc(Cc3ccc(F)cc3)o2)CN1c1ccccc1` (configuration not stated), the survival was 134%.

In the case of `COc1cc(/C=C/c2nc3cc(Cl)ccc3c(=O)n2-c2cccc(C(F)(F)F)c2)cc(OC)c1OC`, the survival is 96%. Consider `C/C(Cc1nc2ccccc2[nH]1)=N/Nc1ccccc1`, for which the survival was 2% (active). On to `CC(C)=NNS(=O)(=O)c1ccc(N2CCCC2=O)cc1`, for which the survival was 71%. Regarding `COc1ccc(S(=O)(=O)N(Cc2nc(-c3ccc(C)cc3)no2)C2CCCCC2)cc1`, the survival was 63%. Take `Cc1ccccc1NC(=O)CSC1=Nc2ccccc2C2=NC(CCC(=O)NCc3ccccc3)C(=O)N12` (configuration not stated): the survival is 89%. As for `COc1ccc(-c2nc3ccccc3s2)cc1NC(=O)c1ccc(F)cc1`, the survival was 137%.

Regarding `CCOC(=O)c1ccc(-c2ccc(/C=C(\C#N)C(=O)Nc3ccc(C)cc3OC)o2)cc1`, the survival was 76%. The same measure for `O=C(Cn1c(=O)n(-c2ccccc2Cl)c(=O)c2sc3ccccc3c21)NC1CCCCC1`: 109%; for `Cc1ccc(S(=O)(=O)N2CCc3cc(C(=O)NCCc4ccccc4)ccc32)cc1`: 104%. As for `Cc1ccc(Cl)cc1-n1c(=O)c2sc3ccccc3c2n(CC(=O)NC2CCCC2)c1=O`, the survival is 13% (active). With `Cc1ccccc1Cn1c(=O)n(CCCCC(=O)NCCc2ccccc2)c(=O)c2ccccc21`, the survival is 83%.

For `CSc1ncc(Cl)c(C(=O)N(Cc2ccc(N(C)C)cc2)Cc2ccco2)n1`, the survival was 80%. Next, `COc1ccc(CNC(=O)c2cnc(N(C)C)nc2)cc1`: 73%; `Cc1cccc(NC(=O)N2CCN3CCCCC3C2)c1C` (configuration not stated): 77%; `COCc1cc(C)nc2c1C(=O)NC(c1ccc(NC(C)=O)cc1)N2Cc1ccccc1` (configuration not stated): 74%.

For `O=C(c1cc2nc(-c3ccccc3)cc(C(F)(F)F)n2n1)N1CCCC1`, the survival was 78%. For `C#CCOc1ccc(C2C(C(=O)OC)=C(C)NC3=C2C(=O)c2ccccc23)cc1OCC` (configuration not stated), the survival is 167%. Turning to `CCOC(=O)Cn1nnnc1CN(Cc1cc2c(C)ccc(C)c2[nH]c1=O)C1CCCCC1`, the survival was 88%. With `COC(=O)c1cc2sc(Cl)cc2n1Cc1c(C)cc(C)cc1C`, the survival is 98%. As to `CCOc1ccc(-n2nc(CO)c(C(=O)NCc3cccs3)n2)cc1`, the survival is 40% (active). As to `O=C(c1cnc2cc(-c3ccccc3)nn2c1)c1cc([N+](=O)[O-])ccc1O`, the survival is 9% (active). Next, `CC(C)c1ccc(NC(=O)CCNS(=O)(=O)c2ccc3c(c2)CCCC(=O)N3)cc1`: 77%; `Cc1ccc(N2CCN(C(=O)c3cc(S(=O)(=O)N4CCCCC4)c[nH]3)CC2)c(C)c1`: 102%; `CCOc1ccc(NC(=O)CN(c2ccc(C)cc2)S(=O)(=O)c2cccs2)cc1`: 83%. The same measure for `Cc1cccc(NC(=O)c2c(NC(=O)c3ccco3)sc3c2CCC(C(C)(C)C)C3)c1` (configuration not stated): 85%; for `Fc1ccc2ncc3c(-c4ccccc4)n[nH]c3c2c1`: 83%; for `O=C(Nc1nnc(S(=O)(=O)N2CCCC2)s1)c1ccccc1Br`: 36% (active). Take `CC(C)Oc1ccc(NC(=O)C2COc3ccccc3O2)cc1` (configuration not stated): the survival is 103%. Turning to `C/C=C1\NC(=S)N(Cc2ccccc2)C1=O`, the survival was 84%. `CCCN(C(=O)c1cn(CC(C)C)c(=O)c2cc(OC)c(OC)cc12)c1cccc(C)c1`: the survival was 152%.

Consider `CCN1C2OC(C3OC4C(O3)N(CC)S(=O)(=O)N4CC)OC2N(CC)S1(=O)=O` (configuration not stated), for which the survival is 73%.
